Data reported in the supplement of paper PMC9844399.
Several values for one entry are separate records, joined by “and”; a condition that tells them apart may be missing. Equal entries are not always repeated. Structures can show the parent of a compound that is named as a salt.

System: HeLa
Assay: nuclear count per well, robust Z-score vs DMSO; higher = more cells (less toxicity)
Settings: 10 µM; 6 h
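Further: Hoechst-stained nuclei counted by automated confocal imaging of four fields per well in 384-well plates, with the robust Z-score based on the per-plate DMSO median and robust SD.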

Structure (SMILES)	nuclear count per well
NCCCC[C@H](N[C@@H](CCc1ccccc1)C(=O)O)C(=O)N1CCC[C@H]1C(=O)O [Lisinopril Dihydrate]	0.697
OC[C@@H](O)[C@H](O)[C@@H](O)CO [Xylitol]	0.858
CC(C)NCC(O)COc1ccc(CC(N)=O)cc1 (stereo not drawn)	0.069
N[C@@H](CC(=O)N1CCn2c(nnc2C(F)(F)F)C1)Cc1cc(F)c(F)cc1F [Sitagliptin Phosphate]	-0.504
CCCCC/C=C\C/C=C\C/C=C\C=C\[C@@H](O)CCCC(=O)O	-0.257
NC(=O)N1c2ccccc2CC(=O)c2ccccc21 [Oxcarbazepine]	0.119
CCCCCCCCCC(=O)OCC(CO)OC(=O)CCCCCCCCC (stereo not drawn) [1,2-Didecanoyl-glycerol (10:0)]	-0.111
O=C(O)c1ccccc1 [Benzoic acid]	0.407
CC(N/C(=N\C#N)Nc1ccncc1)C(C)(C)C (stereo not drawn) [Pinacidil]	-2.36
CC1(C)NC(=O)N(c2ccc([N+](=O)[O-])c(C(F)(F)F)c2)C1=O [Nilutamide]	-0.267
CC(C)(O)c1ccccc1CC[C@@H](SCC1(CC(=O)O)CC1)c1cccc(/C=C/c2ccc3ccc(Cl)cc3n2)c1	-0.315
O=C(NCCCCCCNC(=O)ON=C1CCCCC1)ON=C1CCCCC1	0.866 and 0.536
CC[C@H](C)C(=O)O[C@H]1CCC=C2C=C[C@H](C)[C@H](CC[C@@H]3C[C@@H](O)CC(=O)O3)[C@H]21 [Mevastatin]	0.784
CN1CCN2c3ncccc3Cc3ccccc3C2C1 (stereo not drawn) [Mirtazapine]	0.384
NC(=O)N1c2ccccc2C=Cc2ccccc21 [Carbamazepine]	0.823
COc1cc2nc(N3CCN(C(=O)c4ccco4)CC3)nc(N)c2cc1OC [Prazosin hydrochloride]	0.511
CN1CC2c3ccccc3Oc3ccc(Cl)cc3C2C1 (stereo not drawn) [Asenapine Maleate]	-0.443

Structure (SMILES)	nuclear count per well
OC[C@@H](O)[C@@H](O)[C@H](O)[C@H](O)CO [Mannitol]	-0.686
O=C(NCCN1CCC(n2c(=O)[nH]c3cc(Cl)ccc32)CC1)c1ccc(F)cc1 [Halopemide]	-1.19
O=C[C@@H]1CCCN1C(=O)[C@@H]1CCCN1C(=O)OCc1ccccc1 [Z-prolyl-prolinal]	0.514
OC[C@H]1O[C@@H](O[C@@H]2[C@@H](CO)OC(O)(CO)[C@H]2O)[C@H](O)[C@@H](O)[C@H]1O (mixture of isomers) [Lactulose]	0.314
O=C(O)c1cccnc1 [Niacin]	-0.0949
CC[C@@H]1C(=O)OC[C@@H]1Cc1cncn1C	0.99
COc1cc(CNC(=O)CCCC/C=C/C(C)C)ccc1O [Capsaicin]	-0.54
CN1CCC[C@@H]1CCO[C@](C)(c1ccccc1)c1ccc(Cl)cc1 [Clemastine fumarate]	0.147
CN[C@@H]1[C@H](O[C@H]2[C@H](O[C@H]3[C@H](O)[C@@H](O)[C@H](N=C(N)N)[C@@H](O)[C@@H]3N=C(N)N)O[C@@H](C)[C@]2(O)C=O)O[C@@H](CO)[C@H](O)[C@H]1O [Streptomycin Sulfate]	0.805
CCCCC/C=C\C=C\[C@@H](O)CCCCCCCC(=O)O	-0.337
CC1=C(C(=O)OC2CCCCC2)C(c2ccc([N+](=O)[O-])cc2)C2=C(CC(C)(C)CC2=O)N1 (stereo not drawn)	-0.24
CC(c1cc2ccccc2s1)N(O)C(N)=O (stereo not drawn) [Zileuton]	0.0856
O=C(O)CCCCCCCC(=O)O [Azelaic Acid]	1.11
CC[C@@H]1/C=C(\C)C[C@H](C)C[C@H](OC)[C@H]2O[C@@](O)(C(=O)C(=O)N3CCCC[C@H]3C(=O)O[C@H](/C(C)=C/[C@@H]3CC[C@H](Cl)[C@H](OC)C3)[C@H](C)[C@@H](O)CC1=O)[C@H](C)C[C@@H]2OC [Pimecrolimus]	0.66
C#C[C@]1(O)CC[C@H]2[C@@H]3CCC4=CC(=O)CC[C@@H]4[C@H]3CC[C@@]21CC [Levonorgestrel]	0.24
CCOC(=O)[C@H](CCc1ccccc1)N[C@@H](C)C(=O)N1Cc2ccccc2C[C@H]1C(=O)O	-0.26
